Assay results: the supplement of paper PMC10849652
The full data set covers some 8,800 targets. This sample favours those with a hit. About 0.5% of all pairs of compound and target were hits. Values without a mark were called inactive.

Legend:
Test in all cases: log2 fold change, soluble protein after heating vs DMSO (PISA); higher = thermal stabilisation; K562 lysate, 10 uM; active = over 0.2 and 3.5 SD of the protein, either way, in both replicates (recomputed)
ibrutinib = compound: C=CC(=O)N1CCC[C@@H](n2nc(-c3ccc(Oc4ccccc4)cc3)c3c(N)ncnc32)C1 [ibrutinib]
Outline: (§1)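 To prepare the extract, K562 pellets were dounce-homogenised in PBS pH 7.4 with 1 mM MgCl2, giving crude material at 1 mg/mL protein. This was treated with 10 μM compound for 30 min, then heated in aliquots for 3 min over 48°C-58°C before pooling and addition of NP-40 to 0.5% at 4°C. Centrifugation at 21,000xg for 90 min left soluble protein in the supernatant, which TMTpro 16plex LC-MS/MS quantified with equalised channel sums. Results are log-two fold changes in thermal stability compared with solvent controls, from duplicates.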

[1] = compound: CC(=O)c1cnc2ccc(-c3cc(Cl)c(O)c(Cl)c3)nc2c1N[C@H]1CC[C@H](CN(C)C)CC1
Outline: as §1

ralimetinib = compound: CC(C)(C)Cn1c(N)nc2ccc(-c3[nH]c(C(C)(C)C)nc3-c3ccc(F)cc3)nc21 [ralimetinib]
Outline: as §1

[2] = compound: CC(C)(O)CC(=O)NCCn1ccc2ncnc(Nc3ccc(Oc4cccc(C(F)(F)F)c4)c(Cl)c3)c21
Outline: as §1

[3] = compound: CC(C)C1=C2N=C(C=C(N2N=C1)NCC3=CC=CC=C3)NCCCCCCN
Outline: as §1

[4] = compound: CC1=C(C(CC(=O)N1)C2=CC=C(C=C2)C(F)(F)F)C(=O)NC3=C(C=C4C(=C3)C=NN4)F
Outline: as §1

[5] = compound: CC1=C(C2=C(C=C1)C(=O)C3=CC=CC=C3N2CCCN)C
Outline: as §1

[6] = compound: CC1=C(C=C(C=C1)NC(=O)C2=CC(=CC=C2)C(C)(C)C#N)NC3=CC4=C(C=C3)N=CN(C4=O)C
Outline: as §1

[7] = compound: CC1=C(C=C(C=C1)NC(=O)C2=CC(=CC=C2)N(C)C)NC(=O)C3=CC=C(C=C3)O
Outline: as §1

[8] = compound: CC1=CC=C(C=C1)SC2=C3C=C(SC3=CN=C2)C(=O)N
Outline: as §1

vemurafenib = compound: CCCS(=O)(=O)Nc1ccc(F)c(C(=O)c2c[nH]c3ncc(-c4ccc(Cl)cc4)cc23)c1F [vemurafenib]
Outline: as §1

[9] = compound: CCCS(=O)(=O)Nc1ccc(F)c(C(=O)c2c[nH]c3ncc(Cl)cc23)c1F
Outline: as §1

barasertib = compound: CCN(CCCOc1ccc2c(Nc3cc(CC(=O)Nc4cccc(F)c4)[nH]n3)ncnc2c1)CCOP(=O)(O)O [barasertib]
Outline: as §1

[10] = compound: CC[C@@H]1C(=O)N(C)c2cnc(Nc3ccc(C(=O)NC4CCN(C)CC4)cc3OC)nc2N1C1CCCC1
Outline: as §1

volasertib = compound: CC[C@@H]1C(=O)N(C)c2cnc(Nc3ccc(C(=O)N[C@H]4CC[C@H](N5CCN(CC6CC6)CC5)CC4)cc3OC)nc2N1C(C)C [volasertib]
Outline: as §1

[11] = compound: CCn1c(C(=O)N(C2CC2)C2CC2)cc2c3c(ncn3C)c(Nc3cc(C)n(C)n3)nc21
Outline: as §1

[12] = compound: CCn1cc(-c2ccnc3[nH]c(-c4cccc(CN(C)C)c4)cc23)c(-c2ccc(NC(=O)N(C)C)cc2)n1
Outline: as §1

[13] = compound: CN1CCC(CNc2ccc3ncc(-c4cccc(OC(F)(F)F)c4)n3n2)CC1
Outline: as §1

saracatinib = compound: CN1CCN(CCOc2cc(OC3CCOCC3)c3c(Nc4c(Cl)ccc5c4OCO5)ncnc3c2)CC1 [saracatinib]
Outline: as §1

sotrastaurin = compound: CN1CCN(c2nc(C3=C(c4c[nH]c5ccccc45)C(=O)NC3=O)c3ccccc3n2)CC1 [sotrastaurin]
Outline: as §1

Chain of UniProt P24468 (P24468 whole entry, looked up): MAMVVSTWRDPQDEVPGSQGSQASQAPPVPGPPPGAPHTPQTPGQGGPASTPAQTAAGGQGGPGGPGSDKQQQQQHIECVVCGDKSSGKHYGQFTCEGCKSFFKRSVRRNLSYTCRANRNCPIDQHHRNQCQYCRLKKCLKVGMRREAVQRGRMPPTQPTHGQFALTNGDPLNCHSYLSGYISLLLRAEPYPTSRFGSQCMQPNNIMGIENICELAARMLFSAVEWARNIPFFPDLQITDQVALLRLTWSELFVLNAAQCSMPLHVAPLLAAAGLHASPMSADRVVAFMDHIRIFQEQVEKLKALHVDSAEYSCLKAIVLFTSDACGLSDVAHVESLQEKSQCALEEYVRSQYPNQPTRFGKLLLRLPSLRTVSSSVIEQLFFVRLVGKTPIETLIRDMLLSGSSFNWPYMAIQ
Chain of UniProt O00159 (O00159 whole entry, looked up): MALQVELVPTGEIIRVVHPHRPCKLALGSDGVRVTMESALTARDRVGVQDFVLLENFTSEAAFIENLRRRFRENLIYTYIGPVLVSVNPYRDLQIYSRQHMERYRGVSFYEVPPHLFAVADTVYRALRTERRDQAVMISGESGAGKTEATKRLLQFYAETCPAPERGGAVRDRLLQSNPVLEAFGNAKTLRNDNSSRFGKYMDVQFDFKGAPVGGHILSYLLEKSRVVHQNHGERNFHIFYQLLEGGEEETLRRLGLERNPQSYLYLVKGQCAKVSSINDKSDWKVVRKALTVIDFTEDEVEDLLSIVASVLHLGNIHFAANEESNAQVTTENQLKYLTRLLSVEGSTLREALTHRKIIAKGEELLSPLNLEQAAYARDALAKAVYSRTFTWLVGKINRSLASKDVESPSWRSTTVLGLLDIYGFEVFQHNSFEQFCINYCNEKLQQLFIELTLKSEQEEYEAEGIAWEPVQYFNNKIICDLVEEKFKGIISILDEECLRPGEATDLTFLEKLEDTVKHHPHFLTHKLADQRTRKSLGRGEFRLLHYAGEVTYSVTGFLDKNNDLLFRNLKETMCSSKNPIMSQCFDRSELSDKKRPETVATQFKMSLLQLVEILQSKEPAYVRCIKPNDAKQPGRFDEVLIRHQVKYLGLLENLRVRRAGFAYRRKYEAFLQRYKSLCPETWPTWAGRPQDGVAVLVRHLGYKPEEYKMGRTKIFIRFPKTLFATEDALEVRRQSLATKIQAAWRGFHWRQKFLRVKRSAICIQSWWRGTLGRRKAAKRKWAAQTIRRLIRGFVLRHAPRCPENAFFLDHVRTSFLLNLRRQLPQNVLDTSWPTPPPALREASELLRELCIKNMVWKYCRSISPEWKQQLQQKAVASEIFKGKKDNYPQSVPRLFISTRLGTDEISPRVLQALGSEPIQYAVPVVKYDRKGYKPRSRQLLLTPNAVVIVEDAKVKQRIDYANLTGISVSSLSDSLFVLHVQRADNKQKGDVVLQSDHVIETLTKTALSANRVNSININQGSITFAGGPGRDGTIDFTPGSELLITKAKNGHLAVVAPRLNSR
Chain of UniProt Q9BXW6 (Q9BXW6 whole entry, looked up): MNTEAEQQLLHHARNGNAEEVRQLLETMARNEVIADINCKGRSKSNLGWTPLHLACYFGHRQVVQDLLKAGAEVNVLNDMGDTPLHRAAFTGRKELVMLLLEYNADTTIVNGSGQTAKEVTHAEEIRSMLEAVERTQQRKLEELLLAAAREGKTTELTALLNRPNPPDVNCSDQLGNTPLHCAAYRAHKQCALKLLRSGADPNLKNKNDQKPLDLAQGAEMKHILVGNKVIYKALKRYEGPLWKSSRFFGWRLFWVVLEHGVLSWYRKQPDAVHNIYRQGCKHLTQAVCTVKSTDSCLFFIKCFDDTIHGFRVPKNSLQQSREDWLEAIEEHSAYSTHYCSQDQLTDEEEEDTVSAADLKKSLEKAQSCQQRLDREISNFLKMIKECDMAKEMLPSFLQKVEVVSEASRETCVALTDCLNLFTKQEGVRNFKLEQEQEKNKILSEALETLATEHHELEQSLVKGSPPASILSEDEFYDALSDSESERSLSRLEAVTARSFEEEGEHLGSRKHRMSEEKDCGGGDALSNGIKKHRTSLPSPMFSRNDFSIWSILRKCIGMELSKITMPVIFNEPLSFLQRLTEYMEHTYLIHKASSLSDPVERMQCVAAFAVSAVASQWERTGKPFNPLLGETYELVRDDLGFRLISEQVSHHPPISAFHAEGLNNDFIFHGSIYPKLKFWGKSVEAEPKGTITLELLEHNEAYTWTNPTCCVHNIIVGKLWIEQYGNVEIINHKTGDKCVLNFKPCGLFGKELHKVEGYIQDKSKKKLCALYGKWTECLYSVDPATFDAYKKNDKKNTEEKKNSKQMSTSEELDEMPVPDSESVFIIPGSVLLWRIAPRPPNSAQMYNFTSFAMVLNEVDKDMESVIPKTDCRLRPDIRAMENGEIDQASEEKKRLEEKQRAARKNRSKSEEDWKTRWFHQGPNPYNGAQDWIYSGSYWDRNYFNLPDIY
Chain of UniProt Q9HD67 (Q9HD67 whole entry, looked up): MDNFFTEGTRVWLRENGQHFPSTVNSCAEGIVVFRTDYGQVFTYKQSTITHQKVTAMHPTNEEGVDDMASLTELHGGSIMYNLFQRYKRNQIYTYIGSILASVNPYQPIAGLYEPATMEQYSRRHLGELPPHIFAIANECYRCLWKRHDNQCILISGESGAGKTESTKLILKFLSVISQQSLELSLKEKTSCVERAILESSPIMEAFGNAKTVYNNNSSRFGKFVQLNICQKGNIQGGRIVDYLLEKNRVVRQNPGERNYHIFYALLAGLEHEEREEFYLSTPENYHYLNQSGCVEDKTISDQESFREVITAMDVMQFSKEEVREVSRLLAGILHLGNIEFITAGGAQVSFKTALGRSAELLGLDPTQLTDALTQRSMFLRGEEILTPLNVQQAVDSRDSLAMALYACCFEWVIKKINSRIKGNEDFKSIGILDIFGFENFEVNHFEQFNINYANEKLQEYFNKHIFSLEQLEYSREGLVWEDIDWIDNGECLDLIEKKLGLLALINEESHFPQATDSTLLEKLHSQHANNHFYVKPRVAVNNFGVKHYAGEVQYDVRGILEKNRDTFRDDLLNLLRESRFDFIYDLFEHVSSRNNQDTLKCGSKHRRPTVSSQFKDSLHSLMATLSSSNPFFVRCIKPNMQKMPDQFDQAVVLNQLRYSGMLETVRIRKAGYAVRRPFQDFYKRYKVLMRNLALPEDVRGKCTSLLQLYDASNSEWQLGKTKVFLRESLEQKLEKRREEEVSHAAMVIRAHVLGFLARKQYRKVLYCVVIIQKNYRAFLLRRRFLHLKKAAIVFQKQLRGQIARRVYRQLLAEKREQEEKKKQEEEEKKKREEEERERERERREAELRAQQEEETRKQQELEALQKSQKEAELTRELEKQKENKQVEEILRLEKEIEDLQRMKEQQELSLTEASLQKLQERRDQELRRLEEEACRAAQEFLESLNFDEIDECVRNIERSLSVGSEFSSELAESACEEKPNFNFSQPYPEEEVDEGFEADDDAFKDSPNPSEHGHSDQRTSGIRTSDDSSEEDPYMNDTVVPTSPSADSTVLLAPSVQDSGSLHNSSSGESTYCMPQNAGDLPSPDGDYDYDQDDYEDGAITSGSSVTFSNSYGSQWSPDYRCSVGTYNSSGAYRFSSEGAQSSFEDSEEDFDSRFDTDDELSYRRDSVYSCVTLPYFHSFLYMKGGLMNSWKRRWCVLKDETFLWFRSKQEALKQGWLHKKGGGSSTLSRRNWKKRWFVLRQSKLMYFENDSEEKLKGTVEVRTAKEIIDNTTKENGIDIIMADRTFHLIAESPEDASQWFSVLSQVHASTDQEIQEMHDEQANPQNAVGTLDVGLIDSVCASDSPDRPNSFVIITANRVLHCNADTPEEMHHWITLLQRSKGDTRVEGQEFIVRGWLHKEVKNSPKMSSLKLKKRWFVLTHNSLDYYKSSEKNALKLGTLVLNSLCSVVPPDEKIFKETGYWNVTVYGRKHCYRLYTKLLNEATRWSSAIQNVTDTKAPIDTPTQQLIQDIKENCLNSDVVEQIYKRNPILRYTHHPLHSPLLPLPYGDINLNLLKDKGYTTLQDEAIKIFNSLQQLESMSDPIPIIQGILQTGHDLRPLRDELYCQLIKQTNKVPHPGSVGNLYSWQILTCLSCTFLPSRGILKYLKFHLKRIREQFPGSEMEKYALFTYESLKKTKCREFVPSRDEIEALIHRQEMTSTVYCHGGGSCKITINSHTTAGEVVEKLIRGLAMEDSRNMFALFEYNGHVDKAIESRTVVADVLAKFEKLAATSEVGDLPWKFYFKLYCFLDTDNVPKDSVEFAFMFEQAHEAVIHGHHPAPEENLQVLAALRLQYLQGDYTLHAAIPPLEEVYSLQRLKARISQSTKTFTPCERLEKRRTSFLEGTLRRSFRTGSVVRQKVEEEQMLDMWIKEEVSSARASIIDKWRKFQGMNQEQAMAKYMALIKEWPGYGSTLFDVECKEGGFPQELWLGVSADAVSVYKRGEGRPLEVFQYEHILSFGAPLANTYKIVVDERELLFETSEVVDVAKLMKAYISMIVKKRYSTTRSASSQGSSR
Chain of UniProt O60829 (O60829 whole entry, looked up): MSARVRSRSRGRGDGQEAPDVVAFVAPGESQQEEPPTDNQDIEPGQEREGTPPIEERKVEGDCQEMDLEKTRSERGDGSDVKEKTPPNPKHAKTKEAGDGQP
Chain of UniProt Q96NT1 (Q96NT1 whole entry, looked up): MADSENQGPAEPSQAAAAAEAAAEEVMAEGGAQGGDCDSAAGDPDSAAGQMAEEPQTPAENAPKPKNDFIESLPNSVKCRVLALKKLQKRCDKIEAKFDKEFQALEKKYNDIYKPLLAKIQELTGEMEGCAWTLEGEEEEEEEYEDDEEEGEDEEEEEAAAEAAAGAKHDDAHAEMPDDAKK
Chain of UniProt Q9UDX5 (Q9UDX5 whole entry, looked up): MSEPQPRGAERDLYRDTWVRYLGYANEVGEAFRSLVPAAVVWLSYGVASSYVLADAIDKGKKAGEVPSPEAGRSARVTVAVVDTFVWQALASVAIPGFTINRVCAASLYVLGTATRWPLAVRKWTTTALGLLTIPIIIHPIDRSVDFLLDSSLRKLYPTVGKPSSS

Target | log2 fold change (ibrutinib) | log2 fold change [1] | log2 fold change (ralimetinib) | log2 fold change [2] | log2 fold change [3] | log2 fold change [4] | log2 fold change [5] | log2 fold change [6] | log2 fold change [7] | log2 fold change [8] | log2 fold change (vemurafenib) | log2 fold change [9] | log2 fold change (barasertib) | log2 fold change [10] | log2 fold change (volasertib) | log2 fold change [11] | log2 fold change [12] | log2 fold change [13] | log2 fold change (saracatinib) | log2 fold change (sotrastaurin)
NELFCD (UniProt Q8IXH7) | 0.039 | 0.013 | 0.019 | -0.043 | 0.009 | 0.007 | 0.013 | 0.011 | 0.049 | -0.02 | 0.014 | 0.037 | 0.047 | 0.006 | -0.032 | 0.02 | 0.089 | -0.049 | -0.005 | 0.012
NUMB (UniProt P49757) | 0.03 | 0.005 | 0.021 | -0.055 | 0.003 | -0.007 | -0.015 | 0.081 | 0.004 | -0.005 | 0.001 | 0.001 | 0.028 | 0.06 | -0.015 | 0.008 | 0.055 | -0.061 | 0.024 | -0.134
NUP210 (UniProt Q8TEM1) | -0.029 | -0.01 | -0.011 | -0.075 | -0.005 | 0.024 | -0.017 | -0.005 | -0.027 | -0.012 | -0.009 | 0.048 | 0.072 | -0.004 | 0.006 | 0.036 | 0.012 | -0.015 | 0.029 | -0.004
MYO1C (UniProt O00159) | 0.037 | 0.031 | 0.075 | -0.032 | -0.009 | -0.03 | 0.017 | -0.292 (active) | 0.021 | 0.06 | -0.016 | 0.039 | -0.012 | -0.042 | -0.046 | 0.101 | -0.025 | -0.018 | -0.019 | 0.028
NAA35 (UniProt Q5VZE5) | -0.005 | -0.017 | 0.006 | 0.042 | -0.01 | -0.008 | -0.004 | -0.006 | 0.017 | -0.02 | 0 | 0.015 | -0.01 | 0.05 | -0.026 | 0.001 | 0.179 | -0.035 | 0.026 | 0.006
NAP1L5 (UniProt Q96NT1) | -0.056 | 0.018 | -0.034 | 0.034 | -0.037 | -0.036 | -0.045 | -0.13 | -0.036 | -0.009 | -0.094 | 0.005 | 0.037 | 0.181 | -0.033 | 0.052 | 0.62 (active) | -0.205 | -0.15 | 0.08
MTFP1 (UniProt Q9UDX5) | 0.097 | -0.065 | -0.017 | 0.079 | -0.058 | 0.018 | 0.009 | -0.011 | -0.048 | -0.001 | -0.025 | 0.031 | 0.012 | 0.036 | 0.041 | 0.061 | -0.421 (active) | 0.041 | -0.042 | 0.004
MYO10 (UniProt Q9HD67) | -0.059 | – | -0.136 | -0.385 | 0.035 | -0.078 | – | -0.001 | 0.042 | – | 0.483 | – | 0.171 | – | – | -0.185 | 1.26 (active) | -0.381 | – | -0.287
PAGE4 (UniProt O60829) | 0.056 | -0.029 | 0.028 | -0.077 | 0.072 | – | -0.014 | 0.04 | 0.078 | 0.004 | – | 0.015 | 0.108 | 0.039 | 0.002 | -0.042 | 0.476 | -0.158 | 0.046 | 0.092
NSUN7 (UniProt Q8NE18) | 0.076 | -0.025 | 0.168 | -0.137 | 0.042 | – | – | 0.102 | -0.009 | -0.017 | -0.098 | -0.046 | -0.084 | -0.016 | 0.077 | -0.049 | -0.039 | -0.032 | – | 0.017
NEXN (UniProt Q0ZGT2) | 0.173 | -0.008 | 0.257 | 0.057 | 0.066 | -0.012 | -0.065 | – | 0.101 | -0.017 | 0.073 | 0.218 | 0.101 | -0.132 | 0.051 | 0.075 | -0.231 | 0.209 | 0.026 | –
MYBL2 (UniProt P10244) | – | – | 0 | 0.02 | -0.008 | – | 0.057 | 0.048 | -0.013 | – | -0.07 | – | – | 0.013 | – | 0.069 | 0.217 | -0.296 | 0.057 | 0.043
MYH6 (UniProt P13533) | 0.793 (active) | -0.017 | 0.045 | -0.157 | 0.01 | – | – | 0.047 | -0.081 | -0.172 | – | -0.081 | 0.006 | 0.215 | 0.084 | -0.137 | – | – | – | -0.017
NR2F2 (UniProt P24468) | 0.007 | -0.09 | -0.006 | -0.069 | -0.067 | 0.097 | 0.032 | -0.031 | 0.065 | -0.042 | – | -0.081 | 0.01 | – | -0.146 | -0.028 | 0.005 | -0.216 | 0.014 | 0.013
MYLK (UniProt Q15746) | 0.099 | 0.226 | – | – | – | 0.061 | – | 0.228 | – | 0.004 | -0.254 | -0.022 | -0.097 | -0.675 (active) | -0.053 | – | -0.169 | 0.014 | – | -0.084
OSBPL1A (UniProt Q9BXW6) | 0.019 | -0.002 | – | – | 0.116 | 0.152 | -0.069 | 0.012 | – | -0.028 | – | 0.028 | 0.007 | – | 0.019 | – | -0.095 | 0.05 | 0.013 | 0.038
NPLOC4 (UniProt I3L3I1) | -0.022 | – | – | – | – | – | -0.169 | 0.447 | – | – | – | – | 0.125 | 0.104 | – | – | – | – | 0.152 | -0.108
NTMT1 (UniProt S4R338) | – | -0.182 | – | – | – | – | – | – | – | 0.058 | – | 0.043 | – | – | -0.002 | – | – | – | – | –
PARD3B (UniProt Q8TEW8) | – | – | – | – | 0.091 | – | 0.071 | – | – | – | – | – | – | – | – | – | 1.46 | -0.046 | -0.002 | –
